Experimental data as given in the supplement of paper PMC6555819.

Tests used:
Assay in all cases: PBM binding z-score (relative to random genomic background probes); higher = stronger binding; sequences stand for … in GC…GCGATTGACAGCGTAGAATGAAGG
[1] = system: FXR:RXRa (NR concentration 270 nM, RXRa partner concentration 90 nM)
Summary of the method: (§1)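 For binding z-scores, the reference was random background probes on custom Agilent 4×180K protein-binding microarrays. These arrays were incubated 1 h with ligand-free nuclear receptor dimers in PBS pH 7.4, 2% milk, 0.02% Triton X-100, 1 mM DTT, 0.2 mg/mL BSA and 0.4 mg/ml salmon testes DNA. Fluorescence was scanned after antibody detection of each partner (one per run) and regression-normalized.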

[2] = system: LXRa:RXRa (NR concentration 270 nM, RXRa partner concentration 90 nM)
Summary of the method: as §1

[3] = system: LXRa homodimer (NR concentration 270 nM)
Summary of the method: as §1

[4] = system: LXRb:RXRa (NR concentration 270 nM, RXRa partner concentration 90 nM)
Summary of the method: as §1

[5] = system: LXRb homodimer (NR concentration 270 nM)
Summary of the method: as §1

[6] = system: PPARa:RXRa (NR concentration 270 nM, RXRa partner concentration 90 nM)
Summary of the method: as §1

[7] = system: PPARg:RXRa (NR concentration 180 nM, RXRa partner concentration 90 nM)
Summary of the method: as §1

[8] = system: PPARg:RXRa 270nM:90nM, anti-RXR (NR concentration 270 nM, RXRa partner concentration 90 nM)
Summary of the method: as §1

[9] = system: PPARg:RXRa 30nM:10nM, anti-RXR (NR concentration 30 nM, RXRa partner concentration 10 nM)
Summary of the method: as §1

[10] = system: PPARg:RXRa 90nM:30nM, anti-RXR (NR concentration 90 nM, RXRa partner concentration 30 nM)
Summary of the method: as §1

| Sequence | PBM binding z-score [1] | PBM binding z-score [2] | PBM binding z-score [3] | PBM binding z-score [4] | PBM binding z-score [5] | PBM binding z-score [6] | PBM binding z-score [7] | PBM binding z-score [8] | PBM binding z-score [9] | PBM binding z-score [10] |
| --- | --- | --- | --- | --- | --- | --- | --- | --- | --- | --- |
| ACTCGGAGGACAAAGGTCAGAGCCACGCCAGTGA | 4.39 | 4.56 | 1.53 | 3.52 | 0.161 | 5.36 | 8.4 | 7.54 | 6.19 | 8.08 |
| AGCATGAGGTTAAGATCAGGGAAACAGAATACAT | 1.97 | 2.02 | 0.07 | 1.75 | 0.151 | 3.06 | 1.14 | 1.04 | 0.357 | 0.819 |
| AGAGTGAGGTTATTAAGATCAGGGAATTGCGGTC | 1.77 | 1.58 | 0.813 | 1.94 | 0.987 | 2.46 | 0.616 | 1.31 | 0.245 | 1.12 |
| CCTTACGGGTCACGAGGTTATTGCACGACGAGCG | 6.84 | 4.54 | 0.946 | 4.15 | 0.296 | 6.08 | 7.34 | 6.45 | 3.32 | 5.41 |
| CCAGACAGTTGAAAGGTAACTCAGTCTGGTACGC | 0.192 | 0.408 | -0.24 | 0.365 | -0.0531 | 1.47 | 0.992 | 1.75 | 0.231 | 0.964 |
| CCTGTTAGGTCAATGGTCAGCTAAAGCAGCTCGC | 3.84 | 2.92 | 0.645 | 2.06 | 1.38 | 3.49 | 3.07 | 4.36 | 2.03 | 3.91 |
| CAAACTAGGTCAAGGTCAATGTCGGTTTGTGCCA | 6.03 | 5 | 3.19 | 4.14 | 1.08 | 5.94 | 9.35 | 7.99 | 6.08 | 8.16 |
| TAGCCTAGGTCATGCGGTCCAGTATAGTGTCGGC | 4.09 | 2.83 | 0.301 | 1.8 | -0.379 | 3.51 | 2.34 | 2.32 | 0.235 | 1.3 |
| CGTCAAGGTTCAAGGTAACGTAACAGAAAGCAGC | 4.59 | 3.3 | 0.601 | 2.06 | -0.166 | 3.56 | 2.25 | 2.63 | 0.331 | 1.55 |
| AATACAGGGTCATCGTAGGCGAGAGTACGCACAG | 7.5 | 6.16 | 2.08 | 4.6 | 1.54 | 5.94 | 6.58 | 6.21 | 2.48 | 4.92 |
| CGTCCAAGGTCAGAGGTCAGTGAAGAGATGACGG | 6.67 | 5.39 | 1.56 | 4.73 | 0.465 | 6.09 | 8.26 | 6.86 | 5.6 | 7.06 |
| CGAACTAGGTCATTGACAGAACAGTGAATAGTAA | 4.26 | 2.84 | 0.516 | 2 | 0.18 | 4.66 | 7.52 | 6.34 | 4.05 | 5.58 |
| CTACCAAGGTGAACAAGGTCGTTAATTACTATTC | 1.3 | 1.23 | 0.268 | 1.86 | -0.284 | 2.61 | 1.07 | 1.5 | 0.266 | 1.15 |
| ATACCAGGGTGATCGTGAGGTCGTTGATACTAAC | 1.34 | 1.44 | 0.904 | 1.5 | 0.0794 | 1.82 | 0.781 | 0.722 | 0.104 | 0.486 |
| TCTCGGAGGACACGAAAGTTCAGAGCTCGACATC | 1.03 | 2.18 | 2.89 | 0.952 | -0.575 | 1.14 | 0.211 | 1.25 | 2.34 | 1.81 |
| TGAATGAGGATATAAGATCAGGGAACGTTGCAAA | 0.013 | -0.248 | -0.305 | -0.404 | -0.253 | -0.127 | 0.623 | 0.286 | 0.757 | 0.775 |
| TCTTGTAGATCAGCCGGTTAAGAAAGCTGGCCAA | -0.161 | 0.143 | -0.223 | 0.0561 | -0.394 | 0.168 | -0.791 | 1.24 | 2.52 | 1.74 |
| CAAACTAGGTTAAGGTCAAAGTCGGTTTGTGCCA | 5.87 | 5.27 | 3.87 | 4.36 | 1.08 | 5.45 | 7.13 | 6.97 | 5.07 | 7.2 |
